From PubChem
Compounds with a hit are over-represented: about 4.1% of the library has one in this group of screens.
MEKK2wt PB1 HTS – raises or lowers MEK5 binding to wildtype human MEKK2 PB1 domain | binding response (% of control), % at 10 µM | Q9Y2U5 | hit rate 1.1% among 290,000 | bead flow cytometry, Alexa488-MEK5 binding to MEKK2 WT; actives lie on both sides | AID 1531; in the data active = binding response below about 67% or above about 130%
Mot1-301 SUMO – blocks SUMOylation pathway, rescuing yeast Mot1-301 growth; growth rescue, % at 18.8 µM; hit rate 1% among 320,000; S. cerevisiae Mot1-301 growth rescue, ATP luminescence, 38.5C; percent above DMSO median, 100 means doubled;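 active = every valid replicate shows activation above 250% relative to neutral control wells; inactive = the rest, any valid replicate at or below 250%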;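 note: OY570 slx delta 5 strain wells were the positive control but not used for scaling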
MEKK3 PB1 HTS – raises or lowers MEK5 binding to the human MEKK3 PB1 domain; bead-based flow cytometry, Alexa488-MEK5 binding to MEKK3; actives lie on both sides; 0 = blocked by unlabeled MEK5, 100 = vehicle; binding response (% of control), % at 10 µM; hit rate 1.4% among 290,000;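 active = binding response more than 3 SD above or below the average of its plate-row segment, actives on both sides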;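 note: Alexa488 bead fluorescence after subtracting the streptavidin-only scavenger bead signal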
CHT allo act – allosteric activators of human choline transporter CHT; B-score at 10 µM; Q9GZV3; hit rate 0.49% among 310,000; CHT-expressing cells, membrane potential dye, choline EC20; active compounds read high; LV-AA mutant CHT in HEK293 cells;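 active = initial fluorescence not abnormally high and integrated response B-score, plate-corrected, over 3 SD above library mean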
Target sequence (Q9GZV3 whole entry, looked up): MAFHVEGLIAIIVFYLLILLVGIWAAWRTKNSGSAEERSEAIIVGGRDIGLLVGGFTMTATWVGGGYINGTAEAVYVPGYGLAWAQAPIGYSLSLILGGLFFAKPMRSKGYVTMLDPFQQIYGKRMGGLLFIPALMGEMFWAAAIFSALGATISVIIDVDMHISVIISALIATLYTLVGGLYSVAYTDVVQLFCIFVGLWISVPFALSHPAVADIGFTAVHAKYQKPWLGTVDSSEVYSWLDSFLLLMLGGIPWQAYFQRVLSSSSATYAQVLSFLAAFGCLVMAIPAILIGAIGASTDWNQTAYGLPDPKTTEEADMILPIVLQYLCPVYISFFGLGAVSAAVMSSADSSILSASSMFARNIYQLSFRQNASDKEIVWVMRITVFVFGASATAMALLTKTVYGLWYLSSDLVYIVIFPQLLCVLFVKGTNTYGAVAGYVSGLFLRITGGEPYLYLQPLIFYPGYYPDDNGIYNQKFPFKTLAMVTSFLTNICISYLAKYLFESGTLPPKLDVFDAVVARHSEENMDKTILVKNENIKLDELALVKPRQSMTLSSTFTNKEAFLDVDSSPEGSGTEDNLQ
MEKK2mut PB1 HTS – signal of MEK5 binding to mutant human MEKK2 PB1 domain | bead flow cytometry, Alexa488-MEK5 binding to MEKK2 mutant | percent response, % at 10 µM | hit rate 0.35% among 290,000; in the data active = percent response above about 24%, passing the limit was not always enough
CHT inh – inhibits the human high affinity choline transporter; CHT-expressing cells, membrane potential dye, choline response; active compounds read low; B-score at 10 µM; hit rate 0.86% among 310,000; AID 488975;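 active = B-score over 3 SD under the library average, and starting fluorescence ratio not unusually high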;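 note: choline stimulus applied at its EC90 after an EC20 pre-addition; B-score computed on integrated fluorescence ratio after choline addition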
MEKK2wt confirm – raises or lowers MEK5 binding to wildtype human MEKK2, retest; shares compounds with MEKK3 PB1 HTS; bead flow cytometry, Alexa488-MEK5 binding to MEKK2 WT; actives lie on both sides; hit rate 2.4% among 5,900; AID 1892; binding response (% of control), % at 10 µM; in the data active = binding response below about 16% or above about 210%; inactive = in between
MEKK2mut confirm – signal of MEK5 binding to mutant human MEKK2, retest. shares compounds with MEKK3 PB1 HTS. bead flow cytometry, Alexa488-MEK5 binding to MEKK2 mutant. percent response, % at 10 µM. hit rate 2% among 5,900; in the data active = percent response mostly above about 71%, no sharp cut-off; inactive = mostly below about 38%;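 note: higher means compound restores mutant binding toward wildtype level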
MEKK3 confirm – MEKK3-MEK5 PB1 inhibition, single concentration confirmation; binding response (% of control), % at 10 µM; hit rate 1.8% among 5,900; shares compounds with MEKK3 PB1 HTS; AID 1894; bead flow cytometry, Alexa488-MEK5 binding to MEKK3; active compounds read low;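 active = binding response below 72% of control, or above a set upper limit, though filed actives all read lower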;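 note: 100% = DMSO only wells and 0% = binding blocked by excess unlabeled MEK5; lower values mean stronger disruption of MEK5 binding to MEKK3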
Active calls of the source: *; i = inactive; . = not tested or not shown; [ ] = dose if it differs, or a comment.

SMILES	MEKK2wt PB1 HTS	Mot1-301 SUMO	MEKK3 PB1 HTS	CHT allo act	MEKK2mut PB1 HTS	CHT inh	MEKK2wt confirm	MEKK2mut confirm	MEKK3 confirm
CN(C)S(=O)(=O)c1ccc(C(=O)Nc2cccnc2)cc1	105	0	105	i	4	i	.	.	.
CN(C)CCN(C)Cc1c2ccccc2c(CN(C)CCN(C)C)c2ccccc12	128	-11	111	i	24*	i	156	43	106
Cc1cccc(NC(=O)N2CCC(NC(=O)c3ccccc3C)CC2)c1	2.0*[inhibitor]	4	2.0*[inhibitor]	i	-17	i	96	2	105
COc1cc(OC)c2c(-c3ccccc3)cc(=O)oc2c1C(CC(=O)N1CCOCC1)c1ccc(N(C)C)cc1 (stereo not drawn)	99	13	102	i	1	i	.	.	.
COc1ccc(CNc2nc(-c3cccnc3)nn2C(C)=O)cc1	7.0*[inhibitor]	156	5.0*[inhibitor]	i	-42	i	107	2	106
O=C(CSc1nnc(-c2ccco2)o1)N1c2ccccc2CCc2ccccc21	85	7	80*[inhibitor]	i	-11	i	102	7	101
O=C(c1ccc(Oc2ccc([N+](=O)[O-])cc2Cl)cc1)N1CCCC1	100	-2	110	i	-6	i	.	.	.
CC(=O)c1cc2c(cc1NC(=O)CN1Cc3ccccc3C1=O)OCO2	97	-5	101	i	3	i	.	.	.
COc1cc(/C=C/C(=O)C2C(=O)C=C(C)OC2=O)cc(OC)c1O (stereo not drawn)	117	1	135*	i	3	i	104	-4	100
CCn1c(SCC(=O)Nc2ccccc2C(=O)OC)nnc1-c1ccc(N)cc1	102	5	101	i	0	i	.	.	.
COCc1[nH]nc2c1C(c1ccc(OC)c(OC)c1)C(C#N)=C(N)O2 (stereo not drawn)	109	3	107	i	4	i	.	.	.
Cc1cc(N)ccc1N1CCCC1	94	-27	71*[inhibitor]	i	6	i	99	2	91
Cn1nc(C(=O)Nc2ccc3c(c2)OCCO3)cc1C(=O)O	89	-25	97	i	-7	i	.	.	.
CCOc1ccc(N2CC(NC(=O)c3ccc4ccccc4c3)CC2=O)cc1 (stereo not drawn)	.	-8	.	i	.	i	.	.	.
O=C(c1ccccc1)N1CCc2ccccc21	99	4	96	i	0	i	.	.	.
O=[N+]([O-])c1ccc(CN2CCN(c3ccc(Cl)cc3)CC2)o1	102	50	103	i	0	i	.	.	.
CCn1nnnc1-c1ccc(OC)c(S(=O)(=O)NCCc2ccccc2)c1	101	103	45*[inhibitor]	i	1	i	101	-1	98
O=C(Nc1cccc(C(F)(F)F)c1)C(SCCO)c1ccccc1 (stereo not drawn)	105	-15	131*	i	0	i	53	-28	59*
CN1CCN(c2ccc(Cl)cc2NC(=O)/C=C/c2ccc(F)cc2)CC1	195*	16	108	i	51*	i	185	60	109
Cc1cccn2c(=O)c(/C=C(\C#N)C(=O)NC3CCS(=O)(=O)C3)c(N3CCC(C)CC3)nc12 (stereo not drawn)	104	14	131*	i	-1	i	102	-1	105
Brc1cnc(N2CCCCC2)nc1N1CCOCC1	105	7	105	i	1	i	.	.	.
CCCCCCN(C(=O)CCl)c1ccccc1	48	5	41*[inhibitor]	i	-44	i	94	-3	99
CCC(C)Nc1c2c(nc3c(-c4ccccc4)c(C)nn13)CCC2 (stereo not drawn)	102	4	103	i	0	i	.	.	.
COc1ccc(/C=C2\SC(=S)N(C(C(=O)O)c3ccccc3)C2=O)c(OC)c1 (stereo not drawn)	99	-3	99	i	2	i	.	.	.
Cc1c(Cl)cccc1NC(=O)C1CCN(S(C)(=O)=O)CC1	.	-2	104	i	254*	i	104	2	106
SMILES	MEKK2wt PB1 HTS	Mot1-301 SUMO	MEKK3 PB1 HTS	CHT allo act	MEKK2mut PB1 HTS	CHT inh	MEKK2wt confirm	MEKK2mut confirm	MEKK3 confirm
O=C1N=C(N2CCN(c3ccccc3)CC2)S/C1=C\c1cn[nH]c1-c1ccccc1	100	-3	105	i	0	i	.	.	.
Cc1cc2ccccc2n1CCNC(=O)c1ccc(S(=O)(=O)N2CCCCC2)cc1	79	243	82*[inhibitor]	i	-7	i	80	-3	89
CCCOc1ccc(C(=O)NCC(c2cccs2)N(C)C)cc1OC (stereo not drawn)	108	-11	146*	i	7	i	118	17	104
Cc1nc(Cl)sc1C(=O)Nc1cccc2ccccc12	96	-4	95	i	-2	i	.	.	.
CCCN(CC(=O)Nc1cc(Cl)cc(Cl)c1)CC(=O)Nc1ccc(F)c(F)c1F	165*	-13	99	i	17	i	129	18	109
O=C(CCc1nc(-c2ccc(Cl)cc2)no1)NC1CCCC1	103	6	103	i	1	i	.	.	.
CC(NC(=O)C(=O)N/N=C/c1ccccc1)c1ccccc1 (stereo not drawn)	707*	44	121	i	564*	i	103	6	102
O=C(CSc1ccc2nnc(-c3cccnc3)n2n1)Nc1ccccc1	103	21	101	i	4	i	.	.	.
COc1ccc(NC(=O)CSc2ccc3c4c(cccc24)C(=O)c2ccccc2-3)cc1	56*[inhibitor]	15	93	i	-9	i	68	-18	90
CC1CN(CCCCOc2ccc(F)cc2)CC(C)O1 (stereo not drawn)	102	274	103	i	3	i	.	.	.
Cc1ccc(CNC(=O)CN(C2CCCCC2)S(C)(=O)=O)cc1	55*[inhibitor]	-2	67*[inhibitor]	i	5	i	102	-3	102
CCC(C)NCC(=O)Nc1ccc(-c2nc3cc(NC(=O)CNC(C)CC)ccc3o2)cc1 (stereo not drawn)	160*	1	114	i	34*	i	156	29	108
Cc1ccc2nc(C)c3c(c2c1)SCC3	94	-13	91	i	-23	i	.	.	.
CC(C)OC(=O)CSc1nc2ncccc2[nH]1	45*[inhibitor]	7	33*[inhibitor]	i	-14	i	100	-2	102
